# This is a sample that favours compounds with a hit; in the whole collection about 5.7% have one here.
# hgDAF-12 ag: hgDAF-12 agonism, primary luciferase screen. HEK293 GAL4-hgDAF12 UAS-luciferase reporter, agonist luminescence; normalized to butyrate control. activation, % at 6.8 µM. hit rate 1.8% among 370,000;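 active = activation above a cutoff set at the mean of all screened compounds plus 3 SD, cut at about 10% in these data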;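 also: 0% = DMSO wells and 100% = sodium butyrate wells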
# ssDAF-12 act: activates DAF-12 receptor from parasite S. stercoralis | activation, % at 6.8 µM | HEK293 ssDAF-12/GRIP1 lit1-tk-luc reporter, luminescence; % of 3 µM dafachronic acid response | AID 652126 | hit rate 1% among 370,000;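 active = activation above the mean over all tested compounds plus 3 SD, cut at about 0.9% in these data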;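 also: 0% = DMSO-only wells and 100% = 3 µM delta7-dafachronic acid wells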
# DAX1 inh-1: NR0B1 (DAX1) inhibition; P51843; hit rate 0.99% among 340,000; HEK293 Gal4-DAX1 luciferase reporter, luminescence; inhibition, % at 6.75 µM; AID 504766;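 active = inhibition above the mean over all tested compounds plus 3 SD, cut at about 4.2% in these data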;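 also: 0% = DAX1-transfected cells with DMSO and 100% = empty-vector control cells with DMSO; inhibition shows as a rise in luminescence from relieved DAX1 repression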
# hcDAF12 agonist: H. contortus DAF-12 activation, primary screen | HEK293 hcDAF-12 lit1-tk-luc reporter, luminescence; 0% DMSO, 100% Δ7-dafachronic acid | activation, % at 6.8 µM | hit rate 1.4% among 370,000;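 active = activation above the mean of all tested compounds plus 3 SD, cut at about 5.5% in these data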;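 also: 100% = response to 3 µM Δ7-dafachronic acid high control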
# AHR activator: human AHR activation; P35869; AHR-responsive luciferase reporter cells, luminescence; activation, % at 5 µM; hit rate 2.5% among 320,000; in the data active = activation above about 47%;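 also: 0% = vehicle wells and 100% = reference agonist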
# Target sequence (P35869 whole entry, looked up): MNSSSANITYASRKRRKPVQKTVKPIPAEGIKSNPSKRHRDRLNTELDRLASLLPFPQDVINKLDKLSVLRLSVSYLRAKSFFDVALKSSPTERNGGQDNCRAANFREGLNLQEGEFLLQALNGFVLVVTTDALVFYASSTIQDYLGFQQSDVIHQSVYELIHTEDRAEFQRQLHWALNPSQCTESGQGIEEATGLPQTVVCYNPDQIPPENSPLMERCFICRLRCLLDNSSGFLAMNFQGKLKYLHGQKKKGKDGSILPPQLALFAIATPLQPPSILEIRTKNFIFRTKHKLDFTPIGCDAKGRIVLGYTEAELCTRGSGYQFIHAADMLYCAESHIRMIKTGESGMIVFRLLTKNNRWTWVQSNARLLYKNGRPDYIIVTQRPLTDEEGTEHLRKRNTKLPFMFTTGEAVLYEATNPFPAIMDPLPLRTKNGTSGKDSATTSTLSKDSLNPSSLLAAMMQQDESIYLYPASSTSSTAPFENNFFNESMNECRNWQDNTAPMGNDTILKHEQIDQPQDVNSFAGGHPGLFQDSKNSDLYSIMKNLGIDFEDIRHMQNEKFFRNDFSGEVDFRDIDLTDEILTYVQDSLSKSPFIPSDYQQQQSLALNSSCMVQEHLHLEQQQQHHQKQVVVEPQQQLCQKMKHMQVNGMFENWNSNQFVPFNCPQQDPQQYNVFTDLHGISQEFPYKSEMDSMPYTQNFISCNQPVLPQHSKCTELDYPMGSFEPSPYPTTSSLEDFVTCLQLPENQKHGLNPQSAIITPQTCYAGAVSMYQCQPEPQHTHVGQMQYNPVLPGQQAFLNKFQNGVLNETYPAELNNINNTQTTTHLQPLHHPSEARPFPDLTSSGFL
# DAX1 inh-2: inhibitors of DAX1 repression of SF-1 activated StAR promoter; inhibition, % at 6.8 µM; HEK293T StAR-luciferase reporter, SF-1/DAX-1 repression relief; hit rate 1.1% among 370,000; AID 652010;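 active = inhibition above the mean over all tested compounds plus 3 SD, cut at about 3.6% in these data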;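 also: 0% = DAX-1 cells with DMSO and 100% = cells lacking DAX-1 with DMSO; higher inhibition means more luminescence from relief of DAX-1 repression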
# * = called active by the depositor; / = no result given.
SMILES,hgDAF-12 ag,ssDAF-12 act,DAX1 inh-1,hcDAF12 agonist,AHR activator,DAX1 inh-2
Cc1cccc(NC(=S)N(CCN(C)C)Cc2cc3cccc(C)c3[nH]c2=O)c1,2.7,-1.6,0.3,-0.2,18.1,0.7
COc1ccc(CCNC(=O)COC(=O)C23CC4CC(CC(Br)(C4)C2)C3)cc1,0.2,-1.4,-0.9,-2.6,-0.6,-1.7
Cc1nc(CSc2nnc(Nc3cccc(C)c3C)s2)cs1,-2.0,-1.1,3.1,-2.0,-2.6,-0.6
CCN1CCN(CCC(=O)Nc2ccc(F)c(F)c2)CC1,2.4,-1.4,1.5,0.0,-1.1,-0.2
COc1ccccc1CCc1nnc(CCC(=O)N(C)Cc2cccc3cnccc23)o1,11.0*,-0.8,1.1,1.4,17.2,0.6
COc1cc(/C=N/Nc2ccc(C(=O)O)cc2)cc(OC)c1OC,2.7,-0.8,4.3*,3.2,5.2,2.3
COc1ccc(-n2ncc3c(NCc4cccnc4)ncnc32)cc1,11.3*,0.1,2.4,3.3,2.8,2.1
CCOC(=O)N1CCN(C(=O)c2ccc3c(c2)sc2nc(-c4ccc(OC)cc4)cn23)CC1,1.6,-1.3,2.9,-1.2,-2.8,-1.0
COc1ccc(CC(=O)N2N=C(C)CC2(O)C(F)(F)F)cc1OC (centres undefined),0.1,-2.0,0.4,0.2,5.6,-0.5
O=C(Nc1ccc(C(F)(F)F)cc1)c1ccccc1,4.4,0.2,0.6,0.4,53.3*,1.0
Cc1cccc(C)c1Nc1nnc(SCC(=O)NCc2cccs2)s1,1.9,-1.4,0.6,0.3,2.4,-0.1
CCC1(C)Cc2c(sc3nc(NN)n(C)c(=O)c23)CO1 (centres undefined),-0.5,-1.2,0.0,0.6,62.4*,-0.1
O=C(NCCOc1ccccc1F)C1CC(=O)N(Cc2ccccc2)C1 (centres undefined),-1.9,-1.2,-1.1,-3.3,0.0,-1.0
COc1ccc(NC(=O)c2ccccc2O)c(OC)c1,9.4,0.7,2.9,5.8*,13.5,2.8
CN(C)c1nc(-c2ccccc2)ncc1S(=O)(=O)c1ccccc1,1.9,-0.1,0.0,-1.7,2.2,4.0*
CC(C)n1cnc2c(Nc3cccc(F)c3)nc(NCCO)nc21,0.3,-1.4,-1.5,-1.2,66.4*,-0.9
O=c1[nH]c2ccccc2nc1-c1cccs1,4.4,-0.5,0.5,2.4,30.7,1.2
COC(=O)[C@@]1(C)[C@H]2C(=O)N(Cc3ccccc3)C(=O)[C@H]2[C@H]2CN=C(SCc3ccc(C)cc3)N21,-0.9,-0.5,0.0,-0.9,/,-0.5
COc1cc2ccccc2cc1C(=O)Nc1ccc(O)cc1,7.2,1.4*,4.4*,4.5,40.9,1.9
CCO/C=C1/C(=O)N(C(C)=O)c2ccccc21,2.1,-0.6,1.1,3.4,7.8,0.5
Cc1ccc(/C=C2/C(=O)c3ccc(C(=O)O)cc3C2=O)o1,-0.6,-0.9,3.0,1.8,/,0.5
CC(=O)N1CCN(C(=S)Nc2ccc(Oc3ccccc3)cc2)CC1,-4.6,-1.0,-0.5,-2.5,-0.5,0.3
CCn1ncc(/C=N/NC(=O)c2ccc3c(c2)OCO3)c1C,11.7*,-0.8,0.5,-0.2,31.2,-1.4
CCOc1ccccc1C=C1CCc2ccccc2C1=O,1.4,-0.4,0.5,-1.5,/,-0.5
COC(=O)N/N=C/c1cn(Cc2c(Cl)cccc2Cl)c2ccccc12,-2.4,-1.4,-1.3,-1.5,63.9*,0.0
SMILES,hgDAF-12 ag,ssDAF-12 act,DAX1 inh-1,hcDAF12 agonist,AHR activator,DAX1 inh-2
CCOC(=O)c1sc(N)c(C(N)=O)c1C,0.2,-1.3,/,-2.0,2.2,0.7
O=c1oc2ccccc2cc1-c1nnc(NCc2ccco2)s1,11.8*,0.3,2.0,5.1,-8.7,3.9*
C=CCNC(=S)N1CCC(C(=O)c2ccc(OC)cc2)CC1,-1.1,-0.9,-2.0,-2.1,2.4,-0.1
CN1C(=O)Nc2cccc3cccc1c23,-2.3,-0.3,4.4*,3.5,4.5,-0.4
c1ccc(-c2ccc(C3=Nn4c(nnc4-c4ccccc4)SC3)cc2)cc1,0.3,-1.5,/,-3.2,/,-1.6
O=C(Nc1nc(OCC(F)(F)F)cnc1/C=C\c1ccccc1)c1ccsc1,3.8,-1.3,/,-0.1,/,-0.1
C=CCNC(=O)c1ccccc1NS(=O)(=O)c1ccccc1,-0.8,-0.6,-0.8,-1.2,4.1,-0.2
CSc1ncccc1C(=O)OCC(=O)c1cc(C)n(C)c1C,4.1,0.5,4.3*,6.4*,0.3,2.3
Cc1ccc(C(=O)O/N=C(\N)c2ccccn2)c(C)c1,-11.6,-2.7,-5.3,-6.6,-2.0,-7.4
Cc1cnc(C(=O)Nc2nnc(C3CC3)s2)cn1,0.4,-0.6,0.0,1.8,10.3,1.1
C/C(=N\Nc1nc(N)cc(Cl)n1)c1cccc(N)c1,7.7,-0.6,0.1,-1.7,65.3*,1.3
Cc1oc(-c2ccccc2F)nc1CS(=O)CC(=O)NCc1ccc2c(c1)OCO2 (centres undefined),-0.9,-0.2,1.0,-1.2,50.0*,-0.6
CC1=C(C(=O)OCC2CCCO2)C(c2coc3ccc(Cl)cc3c2=O)C2=C(CCCC2=O)N1 (centres undefined),-1.5,-0.3,8.9*,2.7,34.9,-1.2
O=C1c2ccccc2C(=O)N1CN(C(=O)COc1ccc(Cl)cc1Cl)c1cccc(F)c1,1.7,0.1,0.1,5.9*,6.6,1.4
O=C(NC(=S)Nc1ccc2c(c1)OCO2)c1ccc(Cl)cc1,4.6,-0.6,2.5,3.2,53.0*,1.0
Cc1ccc(NC(=S)N(CCN(C)C)Cc2cc3cccc(C)c3[nH]c2=O)cc1,0.4,1.7*,0.1,5.3,13.2,0.5
Cn1c(=O)[nH]c2ncn(C)c2c1=O,10.7*,-0.7,-0.2,-0.4,-1.0,1.1
NC(=S)NN=Cc1ccc(-c2ccc(S(=O)(=O)Nc3ncccn3)cc2)o1,-1.8,-0.5,3.4,2.7,9.8,0.2
O=C1CCc2cccc(O)c2N1,0.3,-1.0,4.9*,-0.3,/,-0.9
CCc1ccccc1Nc1nc(-c2cccnc2)cs1,8.2,-1.5,-0.7,-0.7,7.1,-0.1
COc1ccc2c(C(=O)c3ccc(C)cc3)n(CCCC(N)=O)[n+]([O-])c2c1,0.6,0.3,-0.8,6.1*,22.7,0.0
CN1CCN(C(=O)CNc2ccc(C(F)(F)F)cc2[N+](=O)[O-])CC1,2.5,-0.1,-0.3,5.8*,29.3,0.2
Cc1ccc(C(=O)N/C(=C/c2ccco2)C(=O)N2CCOCC2)cc1,-0.7,-1.3,-0.3,-1.9,1.7,-0.1
O=C(N/N=C/c1ccco1)c1[nH]ncc1Br,7.2,0.3,7.1*,0.6,/,2.7
Cc1csc(=O)n1CCC(=O)OCC(=O)N(CC(C)C)c1c(N)n(Cc2ccccc2)c(=O)[nH]c1=O,0.9,-0.6,1.1,2.3,32.7,-0.4

# Screening results: PubChem, The Scripps Research Institute Molecular Screening Center
